# GDH-TPI counter-1 – GDH-TPI coupled enzyme inhibition counter-screen | GDH-TPI coupled enzyme counterscreen, NADH absorbance | inhibition, % at 4.8 µM | 1.2% of 360,000 active | AID 588335; in the data active means inhibition above about 30%
# PrPC surface inh – reduces human prion protein on the cell surface. P04156. cell surface PrPC, TR-FRET read-out. inhibition, % at 13.8 µM. 0.43% of 370,000 active. AID 720596; in the data active means inhibition above about 24%
# Yp Topo-I inh – Y. pestis Topo-I inhibition via cleavage products. AID 504884. activity, % at 10 µM. Y. pestis Topo-I cleavage product accumulation, plate reader. 0.064% of 360,000 active; in the data active means activity above about 50%, passing the limit was not always enough
# PrP 5UTR inh – inhibition of PrP 5' UTR reporter expression; cell-based PrP 5' UTR mRNA reporter, plate reader; inhibition, % (concentration not given with the values); 0.35% of 340,000 active; in the data active means inhibition above about 52%
# Mtb FBA inh – Mtb fructose-bisphosphate aldolase inhibition; purified M. tuberculosis FBA, fluorescence read-out; inhibition, % at 1 µM; 2.3% of 360,000 active; AID 588726
# Target sequence (P9WQA3 whole entry, looked up): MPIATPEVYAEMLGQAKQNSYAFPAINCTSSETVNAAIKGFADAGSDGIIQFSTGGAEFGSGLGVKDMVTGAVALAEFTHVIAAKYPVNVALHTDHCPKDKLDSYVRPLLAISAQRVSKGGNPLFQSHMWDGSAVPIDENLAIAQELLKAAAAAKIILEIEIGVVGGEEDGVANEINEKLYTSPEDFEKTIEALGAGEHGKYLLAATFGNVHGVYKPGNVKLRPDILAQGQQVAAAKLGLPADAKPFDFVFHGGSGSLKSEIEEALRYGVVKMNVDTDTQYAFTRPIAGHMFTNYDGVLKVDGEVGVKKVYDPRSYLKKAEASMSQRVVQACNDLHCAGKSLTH
# Mtb hypoxia inh – reduces hypoxia-regulated biosensor signal in M. tuberculosis | M. tuberculosis hypoxia-regulated fluorescent reporter, fluorescence | fluorescence inhibition, % (test concentration not listed) | 0.1% of 300,000 active; in the data active means fluorescence inhibition mostly above about 23%, no sharp cut-off; inactive means mostly below about 17%
# Mtb FBA inh conf – Mtb FBA inhibition, confirmed. 78% of 5,600 active. shares compounds with Mtb FBA inh. inhibition, % at 1 µM. purified M. tuberculosis FBA, fluorescence read-out. AID 651616
# GDH-TPI counter-2 – inhibits GDH-TPI coupling enzymes, flagging Mtb FBA hits | shares compounds with Mtb FBA inh | GDH-TPI coupled enzyme counterscreen, fluorescence | inhibition, % at 1 µM | 81% of 5,600 active | AID 652141; in the data active means inhibition above about 10%
# Hits are given with their value; . = inactive; / = no result shown; + = active, no number. In the library only some 3.8% were active in any assay of this set; here they are far more common. Unless noted, no stated cut-off is given here; in the data, active means inhibition above about 27%; inactive means the rest.
SMILES,GDH-TPI counter-1,PrPC surface inh,Yp Topo-I inh,PrP 5UTR inh,Mtb FBA inh,Mtb hypoxia inh,Mtb FBA inh conf,GDH-TPI counter-2
COc1cc(C=NNC(=O)c2cccc(S(=O)(=O)N3CCOCC3)c2)cc(OC)c1O,/,/,/,/,/,.,/,/
CC(=O)NC(c1cccs1)c1cc(Cl)c2ccccc2c1O (stereo unspecified),.,.,.,.,36,.,84,58
CC(=O)Nc1ccc(C2CC(c3ccc(Cl)cc3)=NN2c2ccccc2)cc1 (stereo unspecified),.,.,.,.,.,.,/,/
COc1ccc(S(=O)(=O)Nc2cccc3c2OC(CN(C)C(=O)NC(C)C)C(C)CN(C(C)CO)C3=O)cc1 (stereo unspecified),/,/,/,/,/,.,/,/
CCCCC(CC(=O)c1ccccc1)C(OC(C)=O)C(=O)Oc1c(C(C)C)cccc1C(C)C (stereo unspecified),/,/,/,/,/,.,/,/
CC(C)N(CCn1cnc2c([nH]c3ccccc32)c1=O)C(C)C,.,.,.,.,.,.,/,/
COc1ccc(OC)c(/C=N/NC(=O)CNC(=O)c2ccc(S(=O)(=O)N3CCCC3)cc2)c1,.,.,.,.,36,/,165,121
C[C@]12C=CC(=O)C=C1CCC1C2C(O)C[C@@]2(C)C1CC[C@]2(O)C(=O)COC(=O)CCC(=O)O (stereo partly specified),/,/,/,/,/,.,/,/
CCC(=O)c1ccc(/C=C/c2nc3ccccc3n2C)o1,.,.,.,.,83.4,.,.,.
CCOc1cc(-c2nc3c(C)cccn3c2NCC2CCCO2)ccc1O (stereo unspecified),.,.,.,.,84,.,131,108
CC(=NNC(=O)c1ccc(Br)s1)c1ccncc1,/,/,/,/,/,.,/,/
CCCCC(SCC(=O)Nc1ccccc1)C(=O)O (stereo unspecified),.,.,.,.,67,/,186,160
COc1ccc(-c2cc(C(F)(F)F)n3nc(C(=O)NCCCn4ccnc4)cc3n2)cc1,.,.,.,.,48,.,.,.
CNc1cncc(-c2ccc(OC)c(OC)c2)n1,.,.,.,/,58,/,78,63
CN(C(=O)COc1ccc2ccc(=O)oc2c1)C1CCS(=O)(=O)C1 (stereo unspecified),.,.,.,.,38,.,190,147
CCCC=C1CCCOC(C(=O)NCCN2CCOCC2)(C(F)(F)F)C1 (stereo unspecified),/,/,/,/,/,.,/,/
COC(=O)C1=C(c2ccc(Cl)c(C(F)(F)F)c2)CC2CCC1N2C(=O)NC1CC1 (stereo unspecified),/,/,/,/,/,.,/,/
CCCc1cc(=O)oc2cc(C)c(CN3CCCC3)c(O)c12,.,.,.,.,.,.,/,/
Cc1noc(C)c1NC(=O)N(C)CC1Oc2ccc(NC(=O)CCN3CCOCC3)cc2C(=O)N(C(C)CO)CC1C (stereo unspecified),/,/,/,/,/,.,/,/
COc1ccc(-c2cn3cc(Cl)ccc3n2)cc1OC,.,.,.,.,57.2,.,71.9,46.5
COc1ccc(C(=O)Oc2ccc(C=NO)cc2)cc1,/,/,/,/,/,.,/,/
CC(C)Cc1nc(N2CCC(C(N)=O)CC2)c2nnn(Cc3ccccc3)c2n1,.,.,.,.,.,.,/,/
COc1ccc(-c2cc(=O)c3cc(F)ccc3[nH]2)cc1,.,.,.,.,31,/,126,98
O=C(Cc1cccc2ccccc12)Nc1ccc(O)cc1C(=O)O,.,.,.,.,32.4,.,.,.
Clc1ccccc1C=NN1CCN(Cc2ccccc2)CC1,/,/,/,/,/,.,/,/
SMILES,GDH-TPI counter-1,PrPC surface inh,Yp Topo-I inh,PrP 5UTR inh,Mtb FBA inh,Mtb hypoxia inh,Mtb FBA inh conf,GDH-TPI counter-2
COc1c(Br)cc(Br)cc1C=NNC(=O)c1ccncc1,/,/,/,/,/,.,/,/
CCc1nnc(NC(=O)C2CCN(S(=O)(=O)Cc3ccccc3)CC2)s1,.,.,.,.,34.6,.,86.0,68.8
COc1cccc(-c2nn(C)c3sc(C(=O)NCCCN(C)Cc4ccccc4)cc23)c1,.,.,.,.,43,.,112,103
CCCCN(C)CCNC(=O)c1cc2c(-c3cccc(OC)c3)nn(C)c2s1,.,.,.,.,42,.,47,27
Cc1ccc(NC(=S)Nc2cccc3ccccc23)cc1F,.,.,.,.,47,.,+,168
c1csc(-c2cn3ccc4ccccc4c3n2)c1,.,.,.,.,47,.,.,.
COc1ccc(C2CC(=O)C=C(c3cccc4c3Oc3ccccc3S4)C2)cc1OC (stereo unspecified),/,/,/,/,/,.,/,/
CC1(C(=O)NCCc2ccccc2)Cc2c(-c3ccc4c(c3)OCO4)ccnc2O1 (stereo unspecified),.,.,.,/,46,/,59,41
Brc1ccccc1-c1nnc2sc(-c3ccc4c(c3)OCCO4)nn12,.,.,.,.,.,.,/,/
CC1CCCC(C)N1C(=O)COc1ccc(C(=O)NN=Cc2ccc(C(=O)O)cc2)cc1 (stereo unspecified),/,/,/,/,/,.,/,/
O=C1Nc2ccc(S(=O)(=O)NCc3ccccn3)c3cccc1c23,.,.,.,.,76,.,67,52
C[C@H](CO)N1C[C@H](C)[C@@H](CN(C)C(=O)NC2CCCCC2)Oc2ccc(NC(=O)CCC(F)(F)F)cc2C1=O,.,.,.,.,76,/,.,.
O=C(O)CNC(=O)CC1S/C(=N/N=Cc2ccccc2O)NC1=O (stereo unspecified),/,/,/,/,/,.,/,/
COC(=O)c1cc(NC(=O)CC2Oc3ccccc3NC2=O)cc(C(=O)OC)c1 (stereo unspecified),.,.,.,.,39.5,.,79.5,68.8
COc1ccc(C(=O)NCCNc2nc3c(C)cccc3cc2C#N)cc1OC,.,.,.,.,29,.,+,+
COCCCNC(=O)Cn1cnc2sc(C)c(S(=O)(=O)N3CCN(c4ncccn4)CC3)c2c1=O,.,.,.,.,27,.,+,+
O=C1C=C(c2cccc(Cl)c2O)CC(c2ccc3c(c2)OCO3)C1 (stereo unspecified),/,/,/,/,/,.,/,/
CC(C)NC(=O)Nc1ccc2c(c1)C(=O)N(C(C)CO)CC(C)C(CN(C)C(=O)NC1CCCCC1)O2 (stereo unspecified),/,/,/,/,/,.,/,/
N#Cc1nc(COc2ccccc2)oc1N1CCCCCC1,.,.,.,.,.,.,/,/
COC(=O)C1=C(c2cccc(C#N)c2)CC2CCC1N2C(=O)N1CCCCC1 (stereo unspecified),/,/,/,/,/,.,/,/
O=C(COc1ccc2c3c(c(=O)oc2c1)CCC3)N[C@@H](Cc1ccccc1)C(=O)O,.,.,.,.,27,/,.,.
CCOP(=O)(OCC)c1nc(-c2ccc(C)cc2)oc1NCc1ccccc1,.,.,.,.,84,.,172,186
Nc1cc(Cl)ccc1C(=O)OCC(=O)NCc1cccs1,.,.,.,.,56.4,.,31.2,21.1
CCC(C)(C)C(=O)Nc1ncc(S(=O)(=O)c2ccc([N+](=O)[O-])cc2)s1,.,.,.,.,76,/,.,.
N/C(=N\OC(=O)c1cccc2ccccc12)c1ccccn1,.,.,.,.,.,/,/,/
O=c1[nH]cnc2cc(-c3ccccc3)sc12,.,.,.,.,.,.,/,/
CCCN1CCN(C(c2cc3cc4c(cc3[nH]c2=O)OCO4)c2nnnn2C(C)(C)C)CC1 (stereo unspecified),.,.,.,.,66,/,58,.
CC(=NNC(=O)c1ccco1)c1ccc(-c2ccccc2)cc1,/,/,/,/,/,.,/,/
COc1ccc2c(c1)c1ncn(CCc3ccccc3)c(=O)c1n2C,.,.,.,.,105,.,106,91
Nc1ccc2nn(-c3ccc(F)cc3)nc2c1,.,.,.,.,37,.,62,52

# Assay outcomes as filed in PubChem.
